Consider 99 molecules from PubChem BioAssay AID1851 (National Center for Advancing Translational Sciences (NCATS), 2009).

Structures are written as SMILES. In all, about 16,000 compounds went through this assay and about 5,100 (32%) were called active. About 25% were inconclusive and are not listed. This is one part of the list. A number with no mark means an inactive call. Calls come from the whole dose curve; as a rule, active = well fitted curve in the direction sought with a large enough effect; inconclusive = small, poorly fitted or top-dose-only effect, or effect the other way; inactive = no such curve, though single readings can be large or run the other way.
% is set by controls: 0 for no effect and ±100 for the full control effect.

Cytochrome P450 3A4 (Homo sapiens), sequence (P08684 whole entry, looked up): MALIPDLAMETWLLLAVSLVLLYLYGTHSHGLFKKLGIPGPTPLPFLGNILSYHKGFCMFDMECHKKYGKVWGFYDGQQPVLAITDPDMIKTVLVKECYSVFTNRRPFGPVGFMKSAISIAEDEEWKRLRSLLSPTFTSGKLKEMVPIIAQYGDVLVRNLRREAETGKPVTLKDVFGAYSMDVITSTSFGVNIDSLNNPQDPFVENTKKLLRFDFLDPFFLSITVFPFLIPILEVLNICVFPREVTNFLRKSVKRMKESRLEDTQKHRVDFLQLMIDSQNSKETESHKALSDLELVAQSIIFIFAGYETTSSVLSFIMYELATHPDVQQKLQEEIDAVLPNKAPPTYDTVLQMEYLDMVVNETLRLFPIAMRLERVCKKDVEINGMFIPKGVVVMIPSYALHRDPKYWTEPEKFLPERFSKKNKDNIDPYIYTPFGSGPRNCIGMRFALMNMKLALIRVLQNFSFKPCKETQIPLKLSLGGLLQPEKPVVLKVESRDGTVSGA

The test concerns the target Cytochrome P450 3A4 (Homo sapiens) (UniProt P08684). Description: Cytochrome panel assay with activity outcomes. The conditions noted are these: recombinant CYP, pro-luciferin dealkylation, luminescence, p450-cyp3a4; series mostly up to 57.1 µM; activity, negative = inhibition: at the top concentration.
`Cc1n[nH]c(C)c1S(=O)(=O)N1CCOCC1`: the “activity, negative = inhibition” value is -6.35%.
The same measure, in the same setting: under `CCOc1ccc(/C=C2\C(=O)c3ccccc3OC2c2ccccc2)cc1` (centres undefined) stands 17.9%.
What is called AC50 is the concentration at which the activity in the assay is half-maximal. Regarding `OCCCN=C1CCCCC1`, the activity, negative = inhibition was -15.7% [at 11.4 µM].
On the same count and under the same terms, the value for `CCCCCn1c(=O)c(C(=O)c2ccccc2)nc2ccccc21` was -5.99% [at 2.29 µM].
Regarding `COc1ccccc1CNc1ccnc(-c2ccc3c(c2)OCO3)n1`, the AC50 is 1.58 µM (active).
`Cn1cccc1C(=O)N1CCC2(CC1)CCN(c1ccccn1)CC2`: the “activity, negative = inhibition” value is 27.7%.
Same read-out and setting: the value for `CC(=O)c1cc2c(cc1NC(=O)CCCC(=O)O)OCO2` was -24.3%.
Take `Clc1ccc(CCNc2nc3ccccc3s2)cc1`: the AC50 is 15.8 µM (active).
With `CCOC(=O)Cc1csc(NS(=O)(=O)c2ccccc2)n1`, the activity, negative = inhibition was 6.45% [at 2.29 µM].
Take `Cc1c(Br)c([N+](=O)[O-])nn1C(C)C(=O)Nc1nccs1` (centres undefined): the AC50 was 20 µM (active).
In the case of `Cc1cc2[nH]c(=O)c3ccccc3n2n1`, the “activity, negative = inhibition” value was -11%.
The same measure, in the same setting: the value for `O=C1[C@H]2[C@H]3[C@H](O)[C@H](O)C/C(=N/OC[C@@H](O)COCc4ccco4)[C@H]3CC[C@@H]2C(=O)N1C[C@@H]1CCCO1` was -13.4% [at 11.4 µM].
`O=[N+]([O-])c1ccc(N2CCCC2)cc1NCc1ccccc1`: the AC50 is 15.8 µM (active).
On the same count and under the same terms, the value for `CCCCc1ccc(-c2csc(/C(C#N)=C/c3ccc(C)o3)n2)cc1` was 12.6 µM (active).
As to `COc1ccc(C(=O)Nc2ccc(C(=O)OCC(=O)c3ccccc3)cc2)cc1`, the “activity, negative = inhibition” value was 17.9%.
With `CC(C)OCCCN1C(=O)c2ccccc2C1C(=O)NC1CCCCC1` (centres undefined), the AC50 is 12.6 µM (active).
Take `CCNc1ncc2nc(-c3cc(F)cc(F)c3)c(=O)n(-c3ccc(OC)cc3)c2n1`: the AC50 is 10 µM (active).
Same read-out and setting: the value for `CCC/C=C(\CCC)C(NS(=O)(=O)c1cccc2cccnc12)c1ccc(C(=O)OC)cc1` (centres undefined) was 5.01 µM (active).
For `Cc1ccccc1N1CCN(C(=O)c2ccccc2NC(=O)/C=C\C(=O)O)CC1`, the “activity, negative = inhibition” value is -14.2%.
`COc1ccc(CNC(=O)Cc2csc(Nc3nc(=S)[nH]c4ccccc34)n2)cc1`: the AC50 is 1.26 µM (active).
With `COc1ccc2c(CC(=O)NCC3CCC(C(=O)O)CC3)cc(=O)oc2c1` (centres undefined), the “activity, negative = inhibition” value was -1.71%.
Turning to `O=c1c2ccccc2nc2n1CCC2`, the “activity, negative = inhibition” value is -1.04%.
For the molecule `O=c1[nH][nH]c(C(F)(F)F)c1C=Nc1ccccc1Cl`, the “activity, negative = inhibition” value was -10.9%.
On the same count and under the same terms, under `Cc1occc1C(=O)NNC(=O)c1ccc(F)cc1` stands 18.8%.
Still for that read-out and setting: the value for `CC(C)N(CC(=O)O)CC(=O)O` was -7.3% [at 11.4 µM]; that for `CC(=O)NNC(=O)CCC(=O)Nc1ccccc1` was 6.14% [at 2.29 µM]; that for `CCOC(=O)C1CCCN(C(=O)/C=C/c2cccc([N+](=O)[O-])c2)C1` (centres undefined) was 3.28% [at 2.29 µM].
Take `COCc1c(C(N)=O)nnn1-c1nonc1N`: the “activity, negative = inhibition” value was 3.21%.
For `CN(C)c1ccc(-c2ccc3ncnc(N4CCNCC4)c3c2)cc1`, the half-maximal activity concentration (AC50) is 20 µM (active).
`Cc1cccc(CNc2ccnc(-c3ccccc3Cl)n2)c1`: the AC50 is 3.98 µM (active).
Take `Clc1ccccc1-c1ccc2ncnc(NC3CCNCC3)c2c1`: the “activity, negative = inhibition” value was -21.5%.
Regarding `Cc1oc(-c2ccccc2F)nc1CSCC(=O)NCc1ccc2c(c1)OCO2`, the AC50 was 1 µM (active).
On to `O=C(Cn1nnc2ccccc21)N1CCCCC1`, for which the “activity, negative = inhibition” value was -1.52%.
For the molecule `Cc1cc(NC(=O)Nc2ccc(F)cc2)no1`, the “activity, negative = inhibition” value is 17.7%.
On to `COc1ccc(NC(=O)N2CC[C@@]3(CCCN(C(C)=O)C3)C2)cc1`, for which the “activity, negative = inhibition” value is -13.3%.
`CCOc1ccc(NC(=O)c2ccc(OC)cc2)cc1`: the “activity, negative = inhibition” value was 24.3%.
Still for that read-out and setting: the value for `CN(Cc1ccco1)c1ccnc(-c2ccoc2)n1` was -11.2%.
For `O=C(NCCN1CCCCC1)c1ccc(I)cc1`, the “activity, negative = inhibition” value was -0.633%.
Still for that read-out and setting: under `COc1cccc(Nc2ncc(C(=O)O)c3ccccc23)c1` stands -10.1%.
The same measure, in the same setting: the value for `COc1ncc2nc(-c3ccc(Cl)cc3)c(=O)n(-c3ccccc3)c2n1` was 11.2%.
Turning to `NCCSS(=O)(=O)CCN`, the activity, negative = inhibition was 5.43% [at 11.4 µM].
For the molecule `CC1=C/C(=C(/c2ccc(O)c(C)c2)c2ccccc2C(=O)O)C=CC1=O`, the AC50 was 1.58 µM (active).
Still for that read-out and setting: under `C=CC[C@@H]1C=C[C@@H](O/N=C(/C)CCC(=O)OC[C@@H]2O[C@H](C#Cc3ccccc3)C=C[C@@H]2Oc2ccc(C)cc2)[C@@H](CO)O1` stands 5.01 µM (active); under `CC(=O)OCC(=O)[C@@]1(O)CC[C@@H]2[C@H]3CCC4=CC(=O)CC[C@]4(C)[C@]3(F)[C@@H](O)C[C@@]21C`, “inactive”.
Turning to `COc1cc2c(cc1OC)/C(=C/C(=O)N1CCOCC1)NC(C)(C)C2`, the AC50 result is “inactive”.
On the same count and under the same terms, under `Cc1[nH]n(C(C)(C)C)c(=O)c1Sc1ccc(Cl)cc1` stands 15.8 µM (active); under `c1cncc(-c2ccc3ncnc(NCCN4CCOCC4)c3c2)c1`, 12.6 µM (active).
As to `Cc1cc(C(=O)N[C@@H](c2ccccc2)[C@]2(C)C[C@H]2[C@@H](C)C(=O)Nc2ccc3ccccc3c2)n(C)n1`, the AC50 is 0.794 µM (active).
`COc1ccc(/C=C2\SC(=O)N(CCNC(=O)C3CC(=O)N(c4ccccc4)C3)C2=O)cc1` (centres undefined): the AC50 was 2.82 µM (active).
For `CC(C)=CCC/C(C)=C/CO/N=C1/C[C@@H](O)[C@@H](O)[C@@H]2[C@@H]3C(=O)N(Cc4ccc5c(c4)OCO5)C(=O)[C@H]3CC[C@H]12`, the AC50 was 1.58 µM (active).
`O=C(Nc1cccc(NC(=O)N2CCN(c3ccccc3)CC2)c1)N1CCN(c2ccccc2)CC1`: the AC50 was 6.31 µM (active).
On to `CCCC[C@@H]1C[C@H]1C(NC(=O)c1ccccc1)c1ccc(Cl)cc1` (some centres undefined), for which the AC50 was 3.98 µM (active).
Consider `CCOc1ccc2nc(NC(=O)c3ccc(S(=O)(=O)N4CCOCC4)cc3)sc2c1`, for which the “activity, negative = inhibition” value was -15%.
The same measure, in the same setting: the value for `O=C(O)/C=C\[C@H](O)c1ccc(Cl)cc1` was 2.09%.
Turning to `N[C@@H](Cc1ccc(O)c(O)c1)C(=O)O`, the AC50 entry was “inactive”.
In the case of `CN(C)C(CNC(=O)NC1CCCCC1)c1cccnc1` (centres undefined), the AC50 was 15.8 µM (active).
Still for that read-out and setting: under `CN1CCN(CCC=C2c3ccccc3Sc3ccc(S(=O)(=O)N(C)C)cc32)CC1` stands 12.6 µM (active).
For the molecule `CCOc1ccc(NC(=S)N(Cc2ccc(N(C)C)cc2)Cc2ccco2)cc1`, the AC50 was 7.08 µM (active).
`CCC(C)(C(=O)NC1CCCC1)N(CC1CCCO1)C(=O)c1ccc2c(c1)OCO2` (centres undefined): the AC50 was 3.98 µM (active).
Same read-out and setting: the value for `Nc1ccc(-c2nc3c(Cl)c(N)ccc3[nH]2)cc1` was 1 µM (active); that for `CN(C)c1nc(NCc2ccccc2)nc(N/N=C/c2ccc(Cl)cc2Cl)n1` was 2.24 µM (active); that for `CN=c1nc(-c2ccccc2)n(-c2ccccc2)s1` was 31.6 µM (active).
Take `Cc1nnc(NC(=O)CCC(=O)NCc2cccs2)s1`: the “activity, negative = inhibition” value is -18.9%.
`COc1ccc(C(=O)N/N=C/c2cccc3cccnc23)cc1`: the AC50 was 22.4 µM (active).
The same measure, in the same setting: under `COC(=O)/C=C/CSC1=N/C(=C/c2ccc(-n3cncn3)cc2)C(=O)N1` stands 2 µM (active); under `COC(=O)c1ccc(OCC2c3cc(OC)c(OC)cc3CCN2C(=O)C2CC2)cc1` (centres undefined), 17.8 µM (active).
`O=C(c1coc(=O)c2ccccc12)N1CCN(Cc2ccccc2)CC1`: the “activity, negative = inhibition” value was -29.5%.
Still for that read-out and setting: the value for `O=C(c1cc(C(F)(F)F)cc(C(F)(F)F)c1)N1CCC2(CC1)CN(c1ccncc1)C2` was -5.48%; that for `O=[N+]([O-])c1ccc2c(c1)Cc1cc(N=Cc3ccc4c(c3)OCO4)ccc1-2` was -16.1% [at 11.4 µM].
Take `CCNc1ncc2nc(-c3cccs3)c(=O)n(Cc3ccc(F)cc3)c2n1`: the AC50 was 15.8 µM (active).
As for `CCCNC(=O)CC(NS(=O)(=O)c1ccc(Cl)cc1)c1ccco1` (centres undefined), the AC50 is 22.4 µM (active).
With `O=S(=O)(c1ccc(Cl)s1)N1CCc2ccccc2C1`, the “activity, negative = inhibition” value was 17.9%.
For `Cc1ccc(-c2nc3c(=O)n(C)c4ccccc4c3o2)cc1`, the AC50 is 7.08 µM (active).
For the molecule `O=C(c1cc(-c2ccco2)on1)N1CCOCC1`, the “activity, negative = inhibition” value is -7.73%.
Same read-out and setting: the value for `CC(=O)Nc1ccc([N+](=O)[O-])cn1` was 3.23%.
As for `Cn1c(SCC(=O)N/N=C/C=C\c2ccco2)nc2ccccc21`, the activity, negative = inhibition was 9.61% [at 2.29 µM].
In the case of `CCc1ccc(N(C(=O)c2snc(C(N)=O)c2N)C(C(=O)NCCC(C)C)c2c[nH]c3ccccc23)cc1` (centres undefined), the AC50 was 3.98 µM (active).
Turning to `Cc1ccc(S(=O)(=O)CCCS(=O)(=O)c2ccc(C)cc2)cc1`, the AC50 is 12.6 µM (active).
Consider `CSc1nc(-c2ccccc2)nn1C(=O)c1ccccc1`, for which the “activity, negative = inhibition” value is -8.43%.
Still for that read-out and setting: the value for `CC(C)CO/N=C1/C[C@@H](O)[C@@H](O)[C@@H]2[C@H]3C(=O)N(c4ccc(F)cc4F)C(=O)[C@@H]3CC[C@@H]12` was 0.624% [at 11.4 µM].
As to `CCOC(=O)N1CCC(NC(=O)C2CCN(S(=O)(=O)N3CCCC3)CC2)CC1`, the “activity, negative = inhibition” value was -7.25%.
Turning to `FC(F)(F)c1ccccc1-c1nc(NC2CC2)c2ccccc2n1`, the AC50 is 3.16 µM (active).
For the molecule `Cc1ccc(S(=O)(=O)N[C@H](C(=O)O)C(C)C)cc1`, the activity, negative = inhibition was -11.9% [at 11.4 µM].
Regarding `CN(C)c1ncc2nc(-c3ccccc3)c(=O)n(CCc3ccccc3)c2n1`, the “activity, negative = inhibition” value was -9.74%.
On the same count and under the same terms, under `CON1C(=O)C(=O)N(OC)C2CCCCC21` (centres undefined) stands 2.41%.
Take `CN(C)C(=O)c1ccc(-c2ccc3ncnc(NC4CCNCC4)c3c2)cc1`: the “activity, negative = inhibition” value was -8.67%.
The same measure, in the same setting: under `Cc1ccc(C(=O)Nc2cc3c(oc2=O)CCCC3=O)cc1` stands -13.6%.
For the molecule `CC(C)=CCC/C(C)=C/CO/N=C1/C[C@@H](O)[C@@H](O)[C@@H]2[C@@H]3C(=O)N(C4CCCCC4)C(=O)[C@H]3CC[C@@H]12`, the activity, negative = inhibition was -27% [at 11.4 µM].
On the same count and under the same terms, the value for `CCOC(=O)c1cc2c(=O)n3ccccc3nc2n(CCCOC)c1=NC(C)=O` was 11.8%; that for `CC1(C)OC(=O)N(Cc2ccco2)C1(C)O` (centres undefined) was -11.6%.
Turning to `N#Cc1cccc(-c2nccc(NCc3ccccc3)n2)c1`, the AC50 is 12.6 µM (active).
Still for that read-out and setting: the value for `Cc1ccc2nc(NC(=O)CSCC(=O)OCC(=O)c3ccc(Br)cc3)sc2c1` was 10 µM (active).
On to `COc1cccc(OC)c1OCCCCN1CCCC1`, for which the “activity, negative = inhibition” value was -8.41%.
As for `COC(=O)C1CCN(CC(=O)Nc2sc3c(c2C#N)CCC3)CC1`, the “activity, negative = inhibition” value is -27.9%.
Same read-out and setting: under `O=C(CN1CCCC1)N/N=C/c1ccc(-c2cccc(Cl)c2)o1` stands 13.8% [at 2.29 µM]; under `Cc1c(NC(=O)Nc2c(Cl)cccc2Cl)c(=O)n(-c2ccccc2)n1C`, 4.74% [at 11.4 µM].
With `Nc1ccccc1CCCC(=O)O`, the activity, negative = inhibition is 0.683% [at 11.4 µM].
Same read-out and setting: under `NS(=O)(=O)c1ccc(N=Nc2c[nH]c(=O)c(O)c2)cc1` stands -19.5% [at 11.4 µM]; under `Cc1ccc(S(=O)(=O)NC(=O)c2cccn2C)cc1`, 20.6%.
